Unmarked numbers belong to inactive results.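 How the source made its calls: active = MAPPIT score above the 99th percentile of random reference set scores in the same batch; inactive = at or below it.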
Columns and labels:
Test in all cases: MAPPIT interaction score (arbitrary units); higher = stronger binary interaction signal, active = hit call of the paper
[1] = system: CG17377; settings: MAPPIT configuration: N-C; pair source set: screen_4
[2] = system: CG32817; settings: MAPPIT configuration: N-N; pair source set: screen_2
[3] = system: Mst87F; settings: MAPPIT configuration: N-N; pair source set: screen_2
[4] = system: CG44250; settings: MAPPIT configuration: N-N; pair source set: screen_2
[5] = system: lwr; settings: MAPPIT configuration: N-N
[6] = system: C15; settings: MAPPIT configuration: N-N; pair source set: Lit-BS-16
[7] = system: CG8173; settings: MAPPIT configuration: N-N; pair source set: screen_1
[8] = system: Vsx2; settings: MAPPIT configuration: N-N; pair source set: screen_2
[9] = system: CG46385; settings: MAPPIT configuration: N-N; pair source set: screen_1
[10] = system: CG7011; settings: MAPPIT configuration: N-N; pair source set: Lit-BS-16
[11] = system: CG4116; settings: MAPPIT configuration: N-N; pair source set: Curagen_high_conf
[12] = system: CG1607; settings: MAPPIT configuration: N-N; pair source set: DPIM
[13] = system: CG14044; settings: MAPPIT configuration: N-N; pair source set: Finley_Y2H
[14] = system: CG1640; settings: MAPPIT configuration: N-C; pair source set: screen_4
[15] = system: Pex5; settings: MAPPIT configuration: N-N; pair source set: Curagen_low_conf
[16] = system: CG31406; settings: pair source set: RRS
[17] = system: Hakai; settings: MAPPIT configuration: N-N; pair source set: DPIM
[18] = system: Lkb1; settings: MAPPIT configuration: N-N; pair source set: DPIM
[19] = system: RnrS; settings: MAPPIT configuration: N-N; pair source set: DPIM
[20] = system: bai; settings: MAPPIT configuration: N-N; pair source set: DPIM
[21] = system: mRpS24; settings: MAPPIT configuration: N-N; pair source set: DPIM
[22] = system: scf; settings: MAPPIT configuration: N-N; pair source set: DPIM
[23] = system: CG8997; settings: MAPPIT configuration: N-N; pair source set: Finley_Y2H
[24] = system: CG3703; settings: MAPPIT configuration: N-N; pair source set: Finley_Y2H
[25] = system: CG15545; settings: MAPPIT configuration: N-N; pair source set: Curagen_low_conf
[26] = system: CG14985; settings: MAPPIT configuration: N-N; pair source set: screen_2
[27] = system: CG31740; settings: MAPPIT configuration: N-N; pair source set: screen_2
[28] = system: CG4250; settings: MAPPIT configuration: N-C; pair source set: screen_4
[29] = system: lms; settings: MAPPIT configuration: N-N; pair source set: screen_1
[30] = system: CG2120; settings: MAPPIT configuration: N-C; pair source set: screen_3
[31] = system: Odj; settings: MAPPIT configuration: N-N; pair source set: screen_2
[32] = system: caup; settings: MAPPIT configuration: N-C; pair source set: screen_3
[33] = system: Atg1; settings: MAPPIT configuration: N-N; pair source set: Finley_Y2H
[34] = system: CG3517; settings: MAPPIT configuration: N-N; pair source set: screen_1
[35] = system: Arpc3A; settings: pair source set: Lit-BM-16
[36] = system: CG5111; settings: MAPPIT configuration: N-C; pair source set: screen_3
[37] = system: CG12567; settings: MAPPIT configuration: N-N; pair source set: Finley_Y2H
[38] = system: mRpL47; settings: MAPPIT configuration: N-N; pair source set: Finley_Y2H
[39] = system: CG4619; settings: MAPPIT configuration: N-N; pair source set: DPIM
[40] = system: CG9132; settings: MAPPIT configuration: N-N; pair source set: Finley_Y2H
[41] = system: CG9536; settings: MAPPIT configuration: N-N; pair source set: DPIM
[42] = system: Ktl; settings: MAPPIT configuration: N-N; pair source set: screen_2
[43] = system: Tina-1; settings: MAPPIT configuration: N-N; pair source set: DPIM
[44] = system: CG9775; settings: MAPPIT configuration: N-N; pair source set: DPIM
[45] = system: CG9986; settings: MAPPIT configuration: N-N; pair source set: Lit-BS-16
[46] = system: HP1e; settings: MAPPIT configuration: N-N; pair source set: Lit-BS-16
[47] = system: CkIIalpha; settings: MAPPIT configuration: N-N; pair source set: Lit-BM-16
[48] = system: Doa; settings: MAPPIT configuration: N-N; pair source set: Finley_Y2H
[49] = system: Smg6; settings: MAPPIT configuration: N-N; pair source set: Finley_Y2H
[50] = system: Srp54; settings: MAPPIT configuration: N-N; pair source set: Finley_Y2H
[51] = system: D; settings: MAPPIT configuration: N-N; pair source set: Finley_Y2H
[52] = system: Eno; settings: MAPPIT configuration: N-N; pair source set: Lit-BM-16
[53] = system: MESK2; settings: MAPPIT configuration: N-N; pair source set: Lit-BS-16
[54] = system: Gmppa; settings: MAPPIT configuration: N-N; pair source set: Curagen_high_conf
[55] = system: Mlf; settings: pair source set: Lit-BM-16
[56] = system: Nost; settings: MAPPIT configuration: N-N; pair source set: Curagen_high_conf
[57] = system: Nup50; settings: pair source set: Lit-BM-16
[58] = system: Nup93-1; settings: MAPPIT configuration: N-N; pair source set: Curagen_low_conf
[59] = system: apt; settings: MAPPIT configuration: N-N; pair source set: Curagen_low_conf
[60] = system: PAN3; settings: MAPPIT configuration: N-N; pair source set: screen_1
[61] = system: l(3)05822; settings: MAPPIT configuration: N-N; pair source set: screen_2
[62] = system: mad2; settings: MAPPIT configuration: N-N; pair source set: Finley_Y2H
[63] = system: PGAP5; settings: MAPPIT configuration: N-N; pair source set: Finley_Y2H
[64] = system: Prx2; settings: MAPPIT configuration: N-N; pair source set: Curagen_high_conf
[65] = system: Reph; settings: MAPPIT configuration: N-C; pair source set: Lit-BM-16
[66] = system: RfC3; settings: pair source set: Lit-BM-16
[67] = system: Sec24CD; settings: MAPPIT configuration: N-N; pair source set: Lit-BS-16
[68] = system: Src64B; settings: MAPPIT configuration: N-N; pair source set: Lit-BS-16
[69] = system: chn; settings: MAPPIT configuration: N-N; pair source set: Curagen_low_conf
[70] = system: pan; settings: MAPPIT configuration: N-N; pair source set: Finley_Y2H
[71] = system: su(Hw); settings: MAPPIT configuration: N-N; pair source set: DPIM
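Further: HEK293T cells with Epo stimulation, STAT-responsive firefly luciferase reporter, fold induction versus unstimulated cells divided by the larger fold induction of two negative controls lacking either bait or prey.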

Chain of bowl (chain, as listed by the source): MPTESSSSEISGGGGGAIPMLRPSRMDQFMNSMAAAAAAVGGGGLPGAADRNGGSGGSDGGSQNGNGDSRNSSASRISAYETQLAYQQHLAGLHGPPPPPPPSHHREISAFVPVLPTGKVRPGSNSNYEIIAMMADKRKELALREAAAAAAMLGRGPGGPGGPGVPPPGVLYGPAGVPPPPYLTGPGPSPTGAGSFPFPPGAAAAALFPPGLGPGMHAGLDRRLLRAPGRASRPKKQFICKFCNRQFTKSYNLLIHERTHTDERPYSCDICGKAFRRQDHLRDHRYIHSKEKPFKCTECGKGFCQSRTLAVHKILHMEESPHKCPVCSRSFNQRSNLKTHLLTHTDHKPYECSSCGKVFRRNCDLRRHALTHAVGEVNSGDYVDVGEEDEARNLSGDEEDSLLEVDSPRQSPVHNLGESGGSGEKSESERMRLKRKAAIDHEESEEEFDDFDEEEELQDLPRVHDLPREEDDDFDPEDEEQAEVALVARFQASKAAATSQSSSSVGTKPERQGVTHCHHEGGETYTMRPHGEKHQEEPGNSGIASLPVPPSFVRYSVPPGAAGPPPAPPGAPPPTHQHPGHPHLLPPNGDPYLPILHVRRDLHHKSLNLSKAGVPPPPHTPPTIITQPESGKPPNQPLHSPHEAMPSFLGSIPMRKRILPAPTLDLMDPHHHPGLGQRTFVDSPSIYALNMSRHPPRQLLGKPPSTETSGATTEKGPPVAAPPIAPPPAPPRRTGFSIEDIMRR
Chain of dsx (chain, as listed by the source): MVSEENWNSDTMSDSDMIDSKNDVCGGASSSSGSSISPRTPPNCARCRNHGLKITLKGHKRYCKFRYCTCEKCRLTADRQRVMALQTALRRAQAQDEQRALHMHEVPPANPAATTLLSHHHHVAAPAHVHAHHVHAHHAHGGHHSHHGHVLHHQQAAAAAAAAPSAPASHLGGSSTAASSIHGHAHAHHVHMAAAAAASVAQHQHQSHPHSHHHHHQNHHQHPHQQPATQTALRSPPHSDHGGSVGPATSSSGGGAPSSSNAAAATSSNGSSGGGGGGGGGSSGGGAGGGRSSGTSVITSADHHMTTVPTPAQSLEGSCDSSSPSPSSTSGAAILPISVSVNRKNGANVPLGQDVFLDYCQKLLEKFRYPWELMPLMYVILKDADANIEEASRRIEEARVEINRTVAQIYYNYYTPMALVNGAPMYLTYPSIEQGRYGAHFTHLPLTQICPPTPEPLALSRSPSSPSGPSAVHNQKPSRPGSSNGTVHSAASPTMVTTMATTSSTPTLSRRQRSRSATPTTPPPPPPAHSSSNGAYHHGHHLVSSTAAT
Chain of Gsc (chain, as listed by the source): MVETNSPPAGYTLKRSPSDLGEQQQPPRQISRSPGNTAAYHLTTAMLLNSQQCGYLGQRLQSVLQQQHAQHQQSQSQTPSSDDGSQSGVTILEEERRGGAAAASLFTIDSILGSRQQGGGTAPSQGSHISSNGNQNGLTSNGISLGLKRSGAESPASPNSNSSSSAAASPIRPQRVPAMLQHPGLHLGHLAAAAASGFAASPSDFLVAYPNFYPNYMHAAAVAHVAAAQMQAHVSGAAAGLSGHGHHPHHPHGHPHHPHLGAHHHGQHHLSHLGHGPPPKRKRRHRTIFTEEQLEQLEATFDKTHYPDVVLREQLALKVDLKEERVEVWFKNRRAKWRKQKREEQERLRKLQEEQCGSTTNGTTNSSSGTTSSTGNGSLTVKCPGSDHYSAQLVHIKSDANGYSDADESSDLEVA
Chain of Hsc70-1 (chain, as listed by the source): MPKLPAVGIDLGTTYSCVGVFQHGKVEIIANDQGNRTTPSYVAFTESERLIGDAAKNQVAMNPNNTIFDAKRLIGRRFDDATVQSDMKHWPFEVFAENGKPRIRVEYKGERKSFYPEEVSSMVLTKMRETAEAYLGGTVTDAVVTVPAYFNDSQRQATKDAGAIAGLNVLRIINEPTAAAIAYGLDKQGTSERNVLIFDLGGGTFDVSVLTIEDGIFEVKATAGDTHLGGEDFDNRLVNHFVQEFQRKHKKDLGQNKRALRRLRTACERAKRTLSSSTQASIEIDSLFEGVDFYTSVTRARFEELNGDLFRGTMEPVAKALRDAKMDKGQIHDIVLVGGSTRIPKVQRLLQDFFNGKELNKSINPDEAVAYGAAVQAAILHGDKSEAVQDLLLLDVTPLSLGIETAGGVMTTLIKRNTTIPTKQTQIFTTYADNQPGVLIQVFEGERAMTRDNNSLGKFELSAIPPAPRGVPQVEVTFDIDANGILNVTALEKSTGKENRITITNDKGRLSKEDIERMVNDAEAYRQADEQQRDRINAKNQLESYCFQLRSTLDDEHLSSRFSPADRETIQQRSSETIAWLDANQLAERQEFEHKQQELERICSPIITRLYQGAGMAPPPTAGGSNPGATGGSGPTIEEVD
Chain of SmB (chain, as listed by the source): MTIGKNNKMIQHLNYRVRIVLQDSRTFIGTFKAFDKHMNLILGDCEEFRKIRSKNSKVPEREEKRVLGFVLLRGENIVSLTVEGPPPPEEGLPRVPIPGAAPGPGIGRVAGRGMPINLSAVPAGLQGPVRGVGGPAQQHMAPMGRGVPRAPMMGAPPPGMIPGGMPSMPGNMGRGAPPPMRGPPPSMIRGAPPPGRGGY
Chain of Doa (chain, as listed by the source): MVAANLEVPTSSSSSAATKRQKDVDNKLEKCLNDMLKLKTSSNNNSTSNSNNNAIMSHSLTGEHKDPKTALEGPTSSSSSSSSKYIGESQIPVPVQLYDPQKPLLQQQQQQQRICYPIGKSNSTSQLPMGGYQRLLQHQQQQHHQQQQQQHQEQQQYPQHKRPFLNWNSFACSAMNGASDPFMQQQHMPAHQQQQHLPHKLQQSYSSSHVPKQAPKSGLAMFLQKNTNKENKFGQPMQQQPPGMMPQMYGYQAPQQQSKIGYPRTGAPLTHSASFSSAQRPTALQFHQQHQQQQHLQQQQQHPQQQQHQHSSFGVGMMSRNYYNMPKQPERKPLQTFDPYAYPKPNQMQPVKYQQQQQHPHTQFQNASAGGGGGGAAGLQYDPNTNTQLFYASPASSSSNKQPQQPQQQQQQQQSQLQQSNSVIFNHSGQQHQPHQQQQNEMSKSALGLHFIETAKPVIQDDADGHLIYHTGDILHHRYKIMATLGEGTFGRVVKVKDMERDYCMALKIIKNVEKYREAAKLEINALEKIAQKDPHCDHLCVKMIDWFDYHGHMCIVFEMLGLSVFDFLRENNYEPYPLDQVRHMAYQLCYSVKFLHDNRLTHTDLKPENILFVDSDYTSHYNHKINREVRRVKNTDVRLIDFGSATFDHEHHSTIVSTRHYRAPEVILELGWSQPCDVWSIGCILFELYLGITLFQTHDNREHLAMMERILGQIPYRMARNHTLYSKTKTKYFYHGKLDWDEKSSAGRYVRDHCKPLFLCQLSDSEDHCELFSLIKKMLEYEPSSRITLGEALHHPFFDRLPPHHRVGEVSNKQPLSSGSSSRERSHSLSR
Chain of otp (chain, as listed by the source): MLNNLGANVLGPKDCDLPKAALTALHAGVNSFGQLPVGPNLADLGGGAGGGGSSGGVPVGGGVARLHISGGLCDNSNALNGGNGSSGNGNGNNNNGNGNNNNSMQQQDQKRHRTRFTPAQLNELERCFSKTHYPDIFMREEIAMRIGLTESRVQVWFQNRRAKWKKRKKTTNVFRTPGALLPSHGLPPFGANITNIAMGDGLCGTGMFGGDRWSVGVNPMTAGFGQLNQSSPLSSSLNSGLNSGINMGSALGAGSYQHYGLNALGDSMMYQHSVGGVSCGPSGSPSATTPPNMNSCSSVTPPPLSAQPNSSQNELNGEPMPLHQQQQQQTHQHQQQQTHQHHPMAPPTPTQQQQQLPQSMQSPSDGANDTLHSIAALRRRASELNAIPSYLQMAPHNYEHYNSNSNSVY
Chain of Acam (chain, as listed by the source): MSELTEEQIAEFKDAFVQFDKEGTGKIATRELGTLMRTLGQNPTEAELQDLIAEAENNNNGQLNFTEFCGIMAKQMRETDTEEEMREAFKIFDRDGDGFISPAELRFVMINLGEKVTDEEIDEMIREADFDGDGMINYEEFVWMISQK
Chain of Arpc2 (chain, as listed by the source): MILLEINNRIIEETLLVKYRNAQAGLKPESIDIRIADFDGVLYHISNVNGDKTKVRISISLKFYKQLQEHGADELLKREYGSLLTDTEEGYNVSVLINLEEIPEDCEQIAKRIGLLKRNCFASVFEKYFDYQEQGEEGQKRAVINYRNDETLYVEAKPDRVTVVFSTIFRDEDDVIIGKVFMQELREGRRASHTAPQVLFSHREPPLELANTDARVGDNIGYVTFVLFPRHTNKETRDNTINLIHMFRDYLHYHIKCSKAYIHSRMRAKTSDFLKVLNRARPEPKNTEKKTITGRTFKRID
Chain of Hsp70Aa (chain, as listed by the source): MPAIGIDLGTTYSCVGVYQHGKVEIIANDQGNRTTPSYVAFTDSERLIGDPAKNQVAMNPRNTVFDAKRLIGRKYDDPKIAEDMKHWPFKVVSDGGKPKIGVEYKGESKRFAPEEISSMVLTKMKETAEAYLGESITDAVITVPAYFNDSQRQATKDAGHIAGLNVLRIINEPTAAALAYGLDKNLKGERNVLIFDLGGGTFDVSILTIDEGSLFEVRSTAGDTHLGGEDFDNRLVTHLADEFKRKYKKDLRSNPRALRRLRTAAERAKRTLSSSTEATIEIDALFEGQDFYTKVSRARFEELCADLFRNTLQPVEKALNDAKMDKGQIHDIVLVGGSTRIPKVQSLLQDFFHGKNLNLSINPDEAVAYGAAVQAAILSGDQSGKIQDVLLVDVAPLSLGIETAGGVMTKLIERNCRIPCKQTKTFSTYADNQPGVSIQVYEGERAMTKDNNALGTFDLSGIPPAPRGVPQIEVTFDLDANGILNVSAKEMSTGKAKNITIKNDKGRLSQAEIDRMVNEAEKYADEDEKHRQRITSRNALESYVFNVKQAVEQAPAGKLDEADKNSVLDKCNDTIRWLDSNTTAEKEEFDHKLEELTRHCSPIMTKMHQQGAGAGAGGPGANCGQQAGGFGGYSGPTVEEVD
Chain of RpL39 (chain, as listed by the source): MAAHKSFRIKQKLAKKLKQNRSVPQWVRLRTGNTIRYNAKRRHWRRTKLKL

## dsx
[1]
  MAPPIT interaction score: 2.14
[2]
  MAPPIT interaction score: 2.31
[3]
  MAPPIT interaction score: 4.59 (active)

## cher
[4]
  MAPPIT interaction score: 0.155
[5]; pair source set: DPIM
  MAPPIT interaction score: -0.358

## bsh
[6]
  MAPPIT interaction score: 0.102

## otp
[7]
  MAPPIT interaction score: -0.108
[8]
  MAPPIT interaction score: -0.232

## Poxm
[9]
  MAPPIT interaction score: 1.84
[10]
  MAPPIT interaction score: 0.0698

## SmD1
[11]
  MAPPIT interaction score: -0.319

## Fmr1
[12]
  MAPPIT interaction score: 0.0271

## zen
[13]
  MAPPIT interaction score: 1.38

## Acam
[14]
  MAPPIT interaction score: 0.679
[15]
  MAPPIT interaction score: 0.715

## Hsc70-1
[16]; MAPPIT configuration: N-C
  MAPPIT interaction score: 1.43
[16]; MAPPIT configuration: N-N
  MAPPIT interaction score: -0.111
[17]
  MAPPIT interaction score: 0.323
[18]
  MAPPIT interaction score: -0.0906
[19]
  MAPPIT interaction score: 1
[20]
  MAPPIT interaction score: -0.235
[21]
  MAPPIT interaction score: -0.169
[22]
  MAPPIT interaction score: 1.56

## lark
[23]
  MAPPIT interaction score: 1.37

## gsb-n
[24]
  MAPPIT interaction score: 0.258

## RpL23
[25]
  MAPPIT interaction score: 0.083

## Vps60
[26]
  MAPPIT interaction score: 0.0854

## Gsc
[27]
  MAPPIT interaction score: 3.16 (active)
[28]
  MAPPIT interaction score: 1.43
[29]
  MAPPIT interaction score: -0.637

## bowl
[30]
  MAPPIT interaction score: 0.273
[31]
  MAPPIT interaction score: -0.226
[32]
  MAPPIT interaction score: -0.0689

## Rbp6
[33]
  MAPPIT interaction score: 0.221

## e(y)3
[34]
  MAPPIT interaction score: 3.82 (active)

## Arpc2
[35]; MAPPIT configuration: N-C
  MAPPIT interaction score: 2.37
[35]; MAPPIT configuration: N-N
  MAPPIT interaction score: 0.165

## Abd-B
[36]
  MAPPIT interaction score: 1.34

## prd
[37]
  MAPPIT interaction score: 2.65
[38]
  MAPPIT interaction score: 0.0739

## pnr
[39]
  MAPPIT interaction score: 3.3 (active)

## Gyc89Da
[40]
  MAPPIT interaction score: 0.702

## Arf1
[41]
  MAPPIT interaction score: 0.397
[42]
  MAPPIT interaction score: 2.35
[43]
  MAPPIT interaction score: 0.274

## RpL4
[44]
  MAPPIT interaction score: -0.331

## Hsp70Aa
[45]
  MAPPIT interaction score: 0.269
[46]
  MAPPIT interaction score: 0.126

## CkIIbeta
[47]
  MAPPIT interaction score: 3.04 (active)

## Doa
[48]
  MAPPIT interaction score: 1.07
[49]
  MAPPIT interaction score: 1.25
[50]
  MAPPIT interaction score: -1.75
[5]; pair source set: Finley_Y2H
  MAPPIT interaction score: -1.12

## RpL39
[51]
  MAPPIT interaction score: -0.321

## Cyp1
[52]
  MAPPIT interaction score: 0.063
[53]
  MAPPIT interaction score: 0.0293

## Gmppb
[54]
  MAPPIT interaction score: 1.26

## DnaJ-1
[55]; MAPPIT configuration: N-C
  MAPPIT interaction score: 1.44
[55]; MAPPIT configuration: N-N
  MAPPIT interaction score: 0.787

## Src42A
[56]
  MAPPIT interaction score: 1.25

## Pen
[57]; MAPPIT configuration: N-C
  MAPPIT interaction score: 0.849
[57]; MAPPIT configuration: N-N
  MAPPIT interaction score: 0.121

## Hrb98DE
[58]
  MAPPIT interaction score: -0.403
[59]
  MAPPIT interaction score: -0.399

## SmB
[60]
  MAPPIT interaction score: -0.24
[61]
  MAPPIT interaction score: 0.0651
[62]
  MAPPIT interaction score: -0.029

## Dfd
[63]
  MAPPIT interaction score: 0.749

## Srx
[64]
  MAPPIT interaction score: -0.16

## mnb
[65]
  MAPPIT interaction score: 1.38

## RfC4
[66]; MAPPIT configuration: N-C
  MAPPIT interaction score: 3.58
[66]; MAPPIT configuration: N-N
  MAPPIT interaction score: 6.38 (active)

## Jon99Cii
[67]
  MAPPIT interaction score: -0.28

## Pgi
[68]
  MAPPIT interaction score: -0.233

## Hsp83
[69]
  MAPPIT interaction score: 0.266

## Cdk5
[70]
  MAPPIT interaction score: -0.4

## Non1
[71]
  MAPPIT interaction score: 0.589
